Compounds without any hit were thinned out: in the full panel of roughly 83,000, 20% have a hit.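 48-hour exposure, single concentration, 96-well plates; percent growth endpoint where 0 means no net growth. Active: below 10.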 Activity calls are given as the source filed them.
What was measured:
Assay in all cases: NCI-60 one-dose screen, 48 h (100 = growth as untreated, 0 = no growth, -100 = all killed)
Settings in all cases: 10 µM unless noted
[1] = test system: BT-549 breast
[2] = test system: SW-620 colon
[3] = test system: MCF7 breast
[4] = test system: HCT-116 colon
[5] = test system: HCC-2998 colon
[6] = test system: KM12 colon
[7] = test system: MDA-MB-435 melanoma

Measured: growth

COC(=O)c1ccc2c(c1)nc(-c1ccc(O)c(OC)c1)n2-c1cc(C(C)(C)C)[nH]n1
inactive: [1] 108% | [2] 104% | [3] 83.6% | [4] 93.5% | [5] 115% | [6] 96.9%

COC1CC2CCC(C)C(O)(O2)C(=O)C(=O)N2CCCCC2C(=O)OC(C(C)CC2CCC(O)C(OC)C2)CC(=O)C(C)C=C(C)C(O)C(OC)C(=O)C(C)CC(C)/C=C/C=C/C=C1C (stereo not drawn)
inactive: [1] 32.5% | [7] 43.6% | [2] 64.5% | [5] 50.4% | [6] 69.8%

CCCCC1Nc2nc(SC)n(C)c(=O)c2CN(Cc2ccccc2)C1=O (stereo not drawn)
inactive: [7] 99.4% | [2] 107% | [3] 100% | [4] 97.3% | [5] 94.3% | [6] 105%

C=CC1=C(C(=O)O)N2C(=O)[C@@H](NC(=O)/C(=N\O)c3csc(N)n3)[C@H]2SC1 (stereo in doubt)
inactive: [1] 118% | [7] 109% | [2] 106% | [4] 105% | [5] 105% | [6] 112%

CCCCc1nc(Cl)c(CO)n1Cc1ccc(-c2ccccc2-c2nn[nH]n2)cc1
inactive: [1] 106% | [7] 96.5% | [2] 103% | [4] 102% | [5] 104% | [6] 103%

Fc1ccc([C@@H]2CCNC[C@H]2COc2ccc3c(c2)OCO3)cc1
active: [5] -66.8%
inactive: [1] 84.2% | [7] 46.5% | [2] 98.4% | [4] 49.8% | [6] 76.4%

C=C(C)[C@@H]1C/C=C(/C=O)CC[C@@H]2O[C@@]2(C)CC/C=C(\C)CC1
inactive: [7] 107% | [2] 115% | [3] 106% | [4] 105% | [5] 126% | [6] 122%

C[n+]1c2ccccc2c(NC2CCNCC2)c2[nH]c3ccccc3c21
inactive: [7] 30.9% | [2] 16.1%
active: [3] 1.07% | [4] 4.09% | [5] -7.7% | [6] -11.4%

CC(=O)NCCSC(=O)C(=O)SCCNC(C)=O
inactive: [7] 106% | [2] 116% | [3] 125% | [4] 110% | [6] 107%
active: [5] -45.3%

COc1ccc2[nH]c(-c3ccccc3)cc2c1
inactive: [7] 100% | [2] 102% | [3] 95% | [4] 100% | [5] 118% | [6] 99.3%

O=C(O)c1ccccc1C(=O)OC1CCCC2CCCC21 (stereo not drawn)
inactive: [7] 118% | [2] 111% | [3] 94.6% | [4] 112% | [5] 98.5% | [6] 106%

O=[N+]([O-])c1ccc(N/N=C/c2c(O)ccc3ccccc23)nc1
inactive: [7] 58.5% | [2] 48.7% | [3] 17.3% | [4] 25.9% | [5] 54.2% | [6] 44.2%

CCOc1ccccc1C(=O)OCC(=O)Nc1cccc(S(=O)(=O)N(C)C)c1
inactive: [7] 96.2% | [2] 97% | [3] 102% | [4] 96.1% | [5] 98.9% | [6] 104%

COc1ccc(C2=NN(C(C)=O)C(c3cc(OC)c(OC)c(OC)c3)C2)cc1 (stereo not drawn)
inactive: [7] 34.1% | [2] 98% | [3] 89.8% | [4] 103% | [5] 94.9% | [6] 60.5%

CCN(CC)CCOc1ccc(C2=C(c3ccccc3)CCc3cc(OC)ccc32)cc1
active: [7] -33.9% | [2] -59% | [3] -9.06% | [4] 5.52% | [6] -18.4%

CNc1ccc(CSc2ccc(Cl)cc2)cc1
inactive: [7] 87.3% | [2] 109% | [3] 96.2% | [4] 91.3% | [5] 118% | [6] 111%

CCCCCCC(C)(O)c1ccccc1 (stereo not drawn)
inactive: [7] 106% | [2] 107% | [3] 97.4% | [4] 109% | [5] 102% | [6] 107%

O=C(/C=C/c1cccnc1)/C=C/c1cccnc1
active: [7] -28.9% | [2] -68.6% | [3] -39.4% | [4] -92.7% | [5] -70.6% | [6] -85.1%

Oc1ccccc1C=Nc1ccccc1N=Cc1ccccc1O.[Cu+2]
inactive: [7] 56% | [2] 83.4% | [3] 27.6% | [4] 57.9% | [5] 74.2% | [6] 44.6%

CCCOc1ccc2c(c1)CC[C@@H]1[C@@H]2CC[C@@]2(C)[C@H]1CC[C@]2(C)O
inactive: [7] 84.3% | [2] 53.8% | [3] 101% | [5] 74.7% | [6] 35.6%

C[n+]1ccc(Nc2ccc(NC(=O)c3ccc(Nc4cc[n+](C)c5ccc(N)cc45)cc3)cc2)cc1
active: [5] -27.7%
inactive: [7] 88.7% | [2] 105% | [3] 96.2% | [4] 95% | [6] 109%

Reference: PubChem BioAssay (NCI)
